Common to all, as to assay: NCI-60 one-dose screen, 48 h (100 = growth as untreated, 0 = no growth, -100 = all killed)
One test concerns SN12C renal. The following applies: 10 µM.
A further test concerns UO-31 renal. The following applies: 10 µM.
In another test the test system is ACHN renal. The following applies: 10 µM.
Another test deals with CAKI-1 renal. The following applies: 10 µM.
A further test relates to A498 renal. The following applies: 10 µM.
The next test relates to CCRF-CEM leukemia. The following applies: 10 µM.
The subject of a further test is SR leukemia. The following applies: 10 µM.
The next test concerns RPMI-8226 leukemia. The following applies: 10 µM.
For the next test, the system named is OVCAR-8 ovarian. The following applies: 10 µM.
Another test has as its system OVCAR-5 ovarian. The following applies: 10 µM.
For another test, the system named is OVCAR-4 ovarian. The following applies: 10 µM.
For the next test, the system named is SK-OV-3 ovarian. The following applies: 10 µM.
A further test deals with IGROV1 ovarian. The following applies: 10 µM.
Another test concerns OVCAR-3 ovarian. The following applies: 10 µM.
Another test concerns HS 578T breast. The following applies: 10 µM.
Another test has as its system NCI/ADR-RES ovarian. The following applies: 10 µM.
The test system of a further test is TK-10 renal. The following applies: 10 µM unless noted.
The subject of the next test is MOLT-4 leukemia. The following applies: 10 µM.
The subject of a further test is EKVX NSCLC. The following applies: 10 µM.

This is part of a sample that, as a whole, favours compounds with a hit. Of some 83,000 tested, about 20% had one in any assay.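 Note: values are percent growth. 100 is the growth of untreated cells, values between 100 and 0 indicate rising inhibition; between -100 and 0 indicates cell death.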 Unmarked numbers belong to inactive results. Activity calls are given as the source filed them. How the source made its calls: active means growth percent below 10; inactive means the rest.

On to `CCCCC(=O)c1ccc(OC)cc1`, for which the growth was 105% in the test on SN12C renal; 97% with UO-31 renal; 96.3% in the test on ACHN renal; 99.2% with CAKI-1 renal; 84.1% in the test on A498 renal; 92.1% in the test on CCRF-CEM leukemia. The growth in the test on SR leukemia was 92.2%; in the test with RPMI-8226 leukemia it was 99.8%; in the test on OVCAR-8 ovarian it was 97%; in the test with OVCAR-5 ovarian it was 90.5%; in the test with OVCAR-4 ovarian it was 116%; with SK-OV-3 ovarian, 111%. Besides, the growth was 101% in the test with IGROV1 ovarian, 114% in the test with OVCAR-3 ovarian, 95.2% in the test on HS 578T breast and 105% with NCI/ADR-RES ovarian.
`CNC(=O)c1ccccc1CC1(O)c2ccccc2Oc2ccccc21`: the growth in the test on SN12C renal was 80.9%; in the test on UO-31 renal, 57.7%; with TK-10 renal it was 58.9%; in the test on ACHN renal it was 54.4%; with CAKI-1 renal, 44.8%; with A498 renal, 0.171% (active). Moreover, the growth in the test on CCRF-CEM leukemia is 56.4%; in the test on MOLT-4 leukemia, 38.1%; in the test on SR leukemia, 8.48% (active); in the test with RPMI-8226 leukemia, 70.5%; in the test with OVCAR-8 ovarian, 74.4%; in the test with OVCAR-5 ovarian it was 80.4%. Besides, the growth in the test on OVCAR-4 ovarian is 83.6%; in the test on SK-OV-3 ovarian, 73.7%; in the test with IGROV1 ovarian it was 43%; with OVCAR-3 ovarian, 24.7%; with HS 578T breast it was 63.5%; in the test with NCI/ADR-RES ovarian, 29%.
Take `COC(=O)Nc1cccc(Cl)c1OC`: the growth in the test on SN12C renal is 112%; with UO-31 renal, 95.6%; in the test with TK-10 renal, 120%; in the test with ACHN renal, 99.8%; with CAKI-1 renal, 94.5%; in the test with A498 renal, 61.9%. The growth in the test with MOLT-4 leukemia is 103%; in the test on SR leukemia it was 101%; in the test on RPMI-8226 leukemia, 99.3%; in the test with OVCAR-8 ovarian, 106%; with OVCAR-5 ovarian, 92.6%; with OVCAR-4 ovarian it was 111%. Further, the growth in the test on SK-OV-3 ovarian was 116%; in the test on IGROV1 ovarian, 110%; with OVCAR-3 ovarian it was 111%; with HS 578T breast it was 95.4%; in the test with NCI/ADR-RES ovarian, 110%.
Take `O=C(O)c1ccccc1NCc1ccco1`: the growth was 103% with EKVX NSCLC; 99.8% in the test with SN12C renal; 64.7% with TK-10 renal; 115% in the test on ACHN renal; 98.6% with CCRF-CEM leukemia; 104% in the test with MOLT-4 leukemia. Also, the growth in the test with SR leukemia was 87.8%; in the test with RPMI-8226 leukemia, 79.1%; in the test on OVCAR-8 ovarian it was 94.2%; with OVCAR-5 ovarian, 93.1%; with OVCAR-4 ovarian it was 99.1%; in the test on SK-OV-3 ovarian, 109%. The values for the growth in the test on OVCAR-3 ovarian, in the test with HS 578T breast and in the test on NCI/ADR-RES ovarian were 111%, 107% and 94.5%, respectively.
`CC(=O)c1ccc(N=C(C#N)C2=C(O)c3ccccc3C2=O)cc1`: the growth is 103% in the test on SN12C renal; 90.8% in the test with UO-31 renal; 129% in the test with TK-10 renal; 106% in the test on ACHN renal; 105% in the test on CAKI-1 renal; 88.1% in the test on A498 renal. Also, the growth in the test on CCRF-CEM leukemia is 104%; in the test on MOLT-4 leukemia, 92.1%; in the test on SR leukemia it was 91.1%; in the test on RPMI-8226 leukemia, 117%; in the test on OVCAR-8 ovarian, 103%; in the test on OVCAR-5 ovarian it was 119%. Besides, the growth is 108% with OVCAR-4 ovarian; 95% with SK-OV-3 ovarian; 115% in the test on IGROV1 ovarian; 112% with OVCAR-3 ovarian; 107% in the test on HS 578T breast; 105% in the test on NCI/ADR-RES ovarian.
Regarding `O=C(O)CCC(=O)OC(C1CO1)C(OC(=O)CCC(=O)O)C1CO1` (stereo not drawn), the growth with SN12C renal was 109%; in the test with UO-31 renal, 85.3%; with TK-10 renal, 93.2%; with ACHN renal, 101%; in the test with CAKI-1 renal it was 106%; with A498 renal, 80.5%. For the same compound, the growth is 101% in the test on CCRF-CEM leukemia; 101% with SR leukemia; 95.9% in the test on OVCAR-8 ovarian; 93.4% with OVCAR-5 ovarian; 96.8% in the test with SK-OV-3 ovarian; 110% in the test on IGROV1 ovarian. In addition, the figures for the growth in the test with OVCAR-3 ovarian, in the test on HS 578T breast and in the test on NCI/ADR-RES ovarian were 103%, 113% and 109%, respectively.
On to `CN(C)c1ccc2nc3ccc(=N)cc-3sc2c1`, for which the growth with SN12C renal was 57.3%; in the test on UO-31 renal, 57.3%; with TK-10 renal, 105%; in the test with CAKI-1 renal, 68.3%; in the test on A498 renal, 55.8%; in the test on SR leukemia, 12%. Also, the growth in the test with RPMI-8226 leukemia is 6.67% (active); in the test on OVCAR-8 ovarian, 3.37% (active); with OVCAR-5 ovarian it was 80.1%; in the test on OVCAR-4 ovarian it was -8.03% (active); in the test with SK-OV-3 ovarian, 95.9%; in the test with IGROV1 ovarian, 49.4%. Besides, the results for the growth with OVCAR-3 ovarian, in the test with HS 578T breast and in the test with NCI/ADR-RES ovarian were 6.65% (active), 99.6% and 3.53% (active), respectively.
For `O=C(OCC(O)C1OC(c2ccccc2)OC(COC(=O)c2ccccc2)C1O)c1ccccc1` (stereo not drawn), the growth with SN12C renal is 99.6%; with UO-31 renal, 93.2%; with TK-10 renal, 99.6%; with ACHN renal, 106%; with CAKI-1 renal, 85.3%; in the test on MOLT-4 leukemia it was 102%. Moreover, the growth in the test on OVCAR-8 ovarian is 103%; in the test on OVCAR-5 ovarian, 105%; in the test on OVCAR-4 ovarian it was 93.2%; in the test with SK-OV-3 ovarian, 108%; in the test on IGROV1 ovarian, 103%; in the test with OVCAR-3 ovarian, 118%. In addition, the growth in the test with HS 578T breast is 116%; in the test on NCI/ADR-RES ovarian it was 107%.
As for `CC(CC(=O)c1ccccc1)c1ccccc1` (stereo not drawn), the growth was 107% with SN12C renal; 95.4% in the test on UO-31 renal; 90.1% in the test on TK-10 renal; 115% with ACHN renal; 106% in the test on CAKI-1 renal; 88.8% in the test on A498 renal. Moreover, the growth in the test on CCRF-CEM leukemia is 98.4%; in the test with MOLT-4 leukemia, 103%; in the test on SR leukemia it was 101%; in the test with RPMI-8226 leukemia, 104%; in the test on OVCAR-8 ovarian, 102%; with OVCAR-5 ovarian it was 113%. Moreover, the growth was 109% with OVCAR-4 ovarian; 127% in the test on SK-OV-3 ovarian; 101% in the test with IGROV1 ovarian; 116% in the test on OVCAR-3 ovarian; 118% with HS 578T breast; 118% with NCI/ADR-RES ovarian.
Take `O=C(Nc1cccc(NC(=O)Nc2cc(C(F)(F)F)ccc2Cl)c1)Nc1cc(C(F)(F)F)ccc1Cl`: the growth was 22% in the test with SN12C renal; 0.156% (active) in the test on UO-31 renal; -13.8% (active) in the test with TK-10 renal; 9.11% (active) in the test on ACHN renal; -2.82% (active) with CAKI-1 renal; -3.96% (active) in the test with A498 renal. The growth in the test with CCRF-CEM leukemia is 5.91% (active); in the test with MOLT-4 leukemia, 2.16% (active); with SR leukemia it was -15.6% (active); in the test with RPMI-8226 leukemia it was -14.5% (active); in the test with OVCAR-8 ovarian it was 14.3%; in the test with OVCAR-5 ovarian it was 27.7%. In addition, the growth in the test on OVCAR-4 ovarian was 7.2% (active); with IGROV1 ovarian it was 26.9%; with OVCAR-3 ovarian it was -5.64% (active); with HS 578T breast, 18.9%; in the test on NCI/ADR-RES ovarian, 26.2%.
